From the supplement of paper PMC9262897, “Low-cost anti-mycobacterial drug discovery using engineered E. coli” (Nature Communications, 2022)
Where a name gives a salt, the structure may show the parent alone. ± gives the standard deviation of the averaged measurements.

Tests used:
Assay in all cases: growth (OD600 after 10 h); higher = more growth (less inhibition)
[1] = tested on: E. coli TESEC Alr+ wild-type control; settings: compound 0.1 mM; raw OD600 reference: median of DMSO wells 0.241, cell-free background 0.041
Description: (§1)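 TESEC Mtb Alr E. coli, or the Alr+ wild-type control, in 384-well plates with Prestwick library compounds at 0.1 mM and 1% DMSO, across arabinose induction levels of 1E3 to 1E7 nM. Growth is read as OD600 after 10 h at 37 °C in triplicate biological replicates.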

[2] = tested on: E. coli TESEC Mtb Alr; settings: compound 0.1 mM
Description: as §1

[3] = tested on: E. coli TESEC Mtb Asd; settings: compound 0.1 mM
Description: (§2)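 TESEC E. coli strains in which the native enzyme is deleted and replaced by arabinose-inducible Mtb Asd, DapB, CysH or TrpD, each grown in its selective medium. Strains were screened against the Prestwick library at 0.1 mM and 1% DMSO in 384-well format at low and high arabinose induction. Growth is read as OD600 after 10 h in triplicate.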

[4] = tested on: E. coli TESEC Mtb DapB; settings: compound 0.1 mM
Description: as §2

[5] = tested on: E. coli TESEC Alr+ wild-type control; settings: compound 0.1 mM; raw OD600 reference: median of DMSO wells 0.49, cell-free background 0.052
Description: (§3)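 TESEC Mtb Alr E. coli (ΔaraC ΔtolC ΔentC Δalr ΔdadX, arabinose-inducible Mtb Alr) or the Alr+ wild-type control strain, grown in defined M9-fructose medium without D-alanine in 96-well plates with Prestwick library compounds at 0.1 mM and 1% DMSO. Low Alr induction is 0.1 µM arabinose and high induction is 10 mM arabinose.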

[6] = tested on: E. coli TESEC Mtb Alr; settings: compound 0.1 mM; remark: listed apart in the source
Description: as §3

[7] = arabinose 1000 nM, raw OD600 reference: median of DMSO wells 0.294, cell-free background 0.041
[8] = arabinose 10000 nM, raw OD600 reference: median of DMSO wells 0.264, cell-free background 0.041
[9] = arabinose 100000 nM, raw OD600 reference: median of DMSO wells 0.201, cell-free background 0.041
[10] = arabinose 1000000 nM, raw OD600 reference: median of DMSO wells 0.193, cell-free background 0.041
[11] = arabinose 10000000 nM, raw OD600 reference: median of DMSO wells 0.146, cell-free background 0.041
[12] = arabinose induction (level): High, raw OD600 reference: median of DMSO wells 0.331, cell-free background 0.041
[13] = arabinose induction (level): Low, raw OD600 reference: median of DMSO wells 0.417, cell-free background 0.041
[14] = arabinose induction (level): High, raw OD600 reference: median of DMSO wells […], cell-free background 0.041
[15] = arabinose induction (level): Low, raw OD600 reference: median of DMSO wells 0.227, cell-free background 0.041
[16] = arabinose 100 nM, raw OD600 reference: median of DMSO wells 0.413, cell-free background 0.052
[17] = arabinose 10000000 nM, raw OD600 reference: median of DMSO wells […], cell-free background 0.052

Compound | growth [1] | growth [2, 7] | growth [2, 8] | growth [2, 9] | growth [2, 10] | growth [2, 11] | growth [3, 12] | growth [3, 13] | growth [4, 14] | growth [4, 15] | growth [5] | growth [6, 16] | growth [6, 17]
C[C@@H]1[C@H](O)[C@@H](C)/C=C/C=C/C=C/C=C/C=C/C=C/C=C/[C@H](O[C@@H]2O[C@H](C)[C@@H](O)[C@H](N)[C@@H]2O)C[C@@H]2O[C@](O)(C[C@@H](O)C[C@@H](O)[C@H](O)CC[C@@H](O)C[C@@H](O)CC(=O)O[C@H]1C)C[C@H](O)[C@H]2C(=O)O [Amphotericin B] | 0.316 ± 0.0027 | 0.33 ± 0.0067 | 0.27 ± 0.0035 | 0.345 ± 0.0081 | 0.182 ± 0.0098 | 0.261 ± 0.0027 | 0.416 ± 0.042 | 0.504 ± 0.026 | 0.208 ± 0.019 | 0.237 ± 0.046 | 0.532 ± 0.087 | 0.433 ± 0.022 | 0.478 ± 0.027
C#C[C@]1(O)CC[C@H]2[C@@H]3CCC4=CCCC[C@@H]4[C@H]3CC[C@@]21C [Lynestrenol] | 0.237 ± 0.0046 | 0.297 ± 0.0055 | 0.266 ± 0.015 | 0.18 ± 0.033 | 0.164 ± 0.0081 | 0.15 ± 0.0066 | 0.312 ± 0.033 | 0.387 ± 0.039 | 0.174 ± 0.0039 | 0.198 ± 0.027 | 0.451 ± 0.013 | 0.394 ± 0.0051 | 0.289 ± 0.0077
Cc1cc(CC(=O)O)n(C)c1C(=O)c1ccc(Cl)cc1 [Zomepirac sodium salt] | 0.22 ± 0.0032 | 0.261 ± 0.022 | 0.239 ± 0.0082 | 0.16 ± 0.0043 | 0.1938 ± 0.0017 | 0.121 ± 0.0027 | 0.473 ± 0.13 | 0.295 ± 0.069 | 0.187 ± 0.0096 | 0.247 ± 0.038 | 0.476 ± 0.083 | 0.392 ± 0.014 | 0.3428 ± 0.0013
Nc1c2ccccc2nc2ccccc12 [Aminacrine] | 0.0412 ± 0.0015 | 0.0397 ± 0.00091 | 0.0408 ± 0.0025 | 0.043 ± 0.0015 | 0.0398 ± 0.0011 | 0.0406 ± 0.00096 | 0.0581 ± 0.016 | 0.0513 ± 0.004 | 0.0484 ± 0.00044 | 0.0506 ± 0.005 | 0.0507 ± 0.00067 | 0.15 ± 0.062 | 0.0885 ± 0.027
CC1(C)NC(=O)N(c2ccc([N+](=O)[O-])c(C(F)(F)F)c2)C1=O [Nilutamide] | 0.216 ± 0.017 | 0.273 ± 0.0069 | 0.256 ± 0.003 | 0.189 ± 0.012 | 0.153 ± 0.0033 | 0.142 ± 0.0062 | 0.281 ± 0.1 | 0.399 ± 0.042 | 0.194 ± 0.012 | 0.252 ± 0.0066 | 0.552 ± 0.064 | 0.396 ± 0.013 | 0.295 ± 0.017
CCCCC(=O)N(Cc1ccc(-c2ccccc2-c2nnn[nH]2)cc1)[C@H](C(=O)O)C(C)C [Valsartan] | 0.249 ± 0.013 | 0.307 ± 0.0036 | 0.27 ± 0.0035 | 0.213 ± 0.02 | 0.193 ± 0.014 | 0.151 ± 0.0071 | 0.291 ± 0.042 | 0.396 ± 0.047 | 0.211 ± 0.011 | 0.257 ± 0.03 | 0.557 ± 0.049 | 0.422 ± 0.016 | 0.339 ± 0.012
Cc1cc(-c2ccccc2)nnc1NCCN1CCOCC1 [Minaprine dihydrochloride] | 0.227 ± 0.0047 | 0.288 ± 0.011 | 0.25 ± 0.0072 | 0.182 ± 0.012 | 0.155 ± 0.004 | 0.156 ± 0.0078 | 0.212 ± 0.028 | 0.342 ± 0.074 | 0.185 ± 0.0026 | 0.225 ± 0.045 | 0.498 ± 0.045 | 0.409 ± 0.0057 | 0.318 ± 0.029
CCCOc1cc(N)ccc1C(=O)OCCN(CC)CC [Propoxycaine hydrochloride] | 0.229 ± 0.005 | 0.289 ± 0.0076 | 0.274 ± 0.01 | 0.199 ± 0.034 | 0.22 ± 0.011 | 0.138 ± 0.0039 | 0.36 ± 0.085 | 0.376 ± 0.079 | 0.225 ± 0.0078 | 0.22 ± 0.017 | 0.487 ± 0.08 | 0.41 ± 0.0052 | 0.361 ± 0.015
O=C(Cn1ccnc1[N+](=O)[O-])NCCO [Etanidazole] | 0.2444 ± 0.00084 | 0.306 ± 0.015 | 0.258 ± 0.0028 | 0.213 ± 0.0053 | 0.178 ± 0.0091 | 0.138 ± 0.0056 | 0.318 ± 0.027 | 0.423 ± 0.0082 | 0.202 ± 0.006 | 0.232 ± 0.0081 | 0.471 ± 0.019 | 0.406 ± 0.012 | 0.358 ± 0.016
Nc1ccc(S(=O)(=O)Nc2cnc3ccccc3n2)cc1 [Sulfaquinoxaline sodium salt] | 0.221 ± 0.0039 | 0.266 ± 0.02 | 0.171 ± 0.004 | 0.21 ± 0.0087 | 0.1074 ± 0.00085 | 0.137 ± 0.0051 | 0.289 ± 0.073 | 0.396 ± 0.028 | 0.181 ± 0.012 | 0.204 ± 0.022 | 0.47 ± 0.082 | 0.419 ± 0.0091 | 0.297 ± 0.0077
CCN1CCCC(OC(=O)C(c2ccccc2)c2ccccc2)C1 (configuration not stated) [Piperidolate hydrochloride] | 0.18 ± 0.0021 | 0.264 ± 0.0065 | 0.259 ± 0.012 | 0.161 ± 0.01 | 0.157 ± 0.0096 | 0.136 ± 0.0042 | 0.176 ± 0.025 | 0.428 ± 0.14 | 0.178 ± 0.018 | 0.182 ± 0.0083 | 0.555 ± 0.023 | 0.4174 ± 0.0019 | 0.329 ± 0.011
CC(C)/N=c1\cc2n(-c3ccc(Cl)cc3)c3ccccc3nc-2cc1Nc1ccc(Cl)cc1 [Clofazimine] | 0.158 ± 0.004 | 0.231 ± 0.016 | 0.154 ± 0.037 | 0.225 ± 0.023 | 0.0638 ± 0.0033 | 0.168 ± 0.013 | 0.247 ± 0.053 | 0.337 ± 0.11 | 0.248 ± 0.023 | 0.261 ± 0.012 | 0.154 ± 0.012 | 0.395 ± 0.031 | 0.06873 ± 0.00031
CC(=O)Oc1cc(C(F)(F)F)ccc1C(=O)O [Triflusal] | 0.224 ± 0.0053 | 0.275 ± 0.0064 | 0.259 ± 0.0086 | 0.186 ± 0.019 | 0.177 ± 0.0042 | 0.14 ± 0.004 | 0.218 ± 0.009 | 0.367 ± 0.082 | 0.207 ± 0.0034 | 0.206 ± 0.015 | 0.555 ± 0.033 | 0.376 ± 0.011 | 0.315 ± 0.011
Nc1ncn(C2OC(CO)C(O)C2O)c(=O)n1 (configuration not stated) [Azacytidine-5] | 0.093 ± 0.0029 | 0.106 ± 0.0065 | 0.0449 ± 0.0005 | 0.113 ± 0.0011 | 0.0465 ± 0.00069 | 0.0822 ± 0.0002 | 0.125 ± 0.0088 | 0.192 ± 0.065 | 0.199 ± 0.03 | 0.193 ± 0.027 | 0.4795 ± 0.0037 | 0.385 ± 0.022 | 0.066 ± 0.0049
